MARV entry inh: blocks Marburg virus binding to or entry into cells. Marburg virus pseudotyped entry inhibition, cell reporter. AID 540276. Potency, µM (series often up to 37.8 µM), inactives show at the highest dose activity change, negative = inhibition, most hits filed as inhibitors. actives 1.8% (n = 300,000); calls by dose curve; tested in HEK293 cells; also: potency is read from the fitted curve at half-maximal effect
Vaccinia Venus: inhibitors of vaccinia virus (Venus reporter). Vaccinia virus Venus reporter expression, fluorescence. actives 0.46% (n = 330,000). Potency, µM (doses to about 36.5 µM), for inactives: at the highest dose activity change, negative = inhibition, actives largely listed as inhibitors; calls by dose curve; tested in A549 cells; also: potency is read from the fitted curve at half-maximal effect; nearly all actives have a fitted effect of over 30% in size
HCV inhibitor: blocks hepatitis C virus; actives 3.4% (n = 340,000); Huh7.5.1 HCVcc-Cre infection, luciferase reporter, 44 h; AID 651820; Potency, µM (series often up to 41.8 µM), for inactives: at the highest dose activity change, negative = inhibition, actives largely listed as inhibitors; active = well fitted inhibition curve with a large enough effect; inconclusive = small, poorly fitted or top-dose-only effect, or another doubt; inactive = no such curve, though single readings can be large or run the other way; also: potency is read from the fitted curve at half-maximal effect
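A cell-based infection assay in which seeded cells (1,000 per well) receive test compound after 4 h, are inoculated with HCVcc-Cre at approximately 0.5 moi, and are incubated 44 h before luminescence detection.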
VACV mCherry inh: vaccinia inhibition (mCherry reporter); Vaccinia virus mCherry reporter infection, fluorescence; Potency, µM (highest dose often 36.5 µM), without a hit: top-dose activity change, negative = inhibition, usual class: inhibitors; actives 0.63% (n = 310,000); AID 720579; calls by dose curve; tested in A549 cells; also: potency is read from the fitted curve at half-maximal effect; nearly all actives have a fitted effect of over 35% in size
HCMV antiviral: human cytomegalovirus inhibition | HFF cells, HCMV-luciferase reporter, 72 h; hits give low values | activity change, negative = inhibition, % at 57.5 µM | actives 4.5% (n = 410,000); in the data active = activity change below about -60%; inconclusive = no clear call, values can overlap the other calls; inactive = above about -39%
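Luciferase read-out from HCMV-luciferase-infected HFFs (MOI 1 PFU/cell) 72 h post infection at 37C; compounds added after 16 h cell attachment; activity normalized between buffer-only basal and Salinomycin (10uM) inhibitor controls.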
LASV entry inh: Lassa virus entry inhibition. Lassa virus pseudotype entry inhibition, cell reporter. Potency, µM (series often up to 37.9 µM), without a hit: top-dose activity change, negative = inhibition, usual class: inhibitors. actives 1.2% (n = 300,000); calls by dose curve; tested in HEK293 cells; also: potency is read from the fitted curve at half-maximal effect; nearly all actives have a fitted effect of over 50% in size
Starred values were filed as active, the others as inactive; i = inactive; ? = inconclusive; . = no result given; [ ] = another dose, or the depositor's remark. Rows were chosen to be rich in hits. Some 7.8% of all compounds tested hit in one or more screens of this group. % is scaled to controls: 0 for no effect and ±100 for the full control effect.

SMILES	MARV entry inh	Vaccinia Venus	HCV inhibitor	VACV mCherry inh	HCMV antiviral	LASV entry inh
CCCCCOc1ccc(NC(=O)c2cc(SC)ccc2Cl)cc1	-1%	-1%	?	-4%	-60*	8%
O=c1[nH]c2ccc(NCc3ccc(-c4cccc(Cl)c4)o3)cc2[nH]1	?	-19%	.	-24%	-61*	1%[46.1 µM]
COc1ccc(CCNCc2ccccc2F)cc1OC	8%	-8%	15%	.	5	3%
COc1ccc(C(=O)CC(=O)c2ccc(OC)cc2)cc1	23%	-27%	1%	-3%	5	2%
OC1(c2cccnc2)CCN(Cc2ccc3c(c2)CN(Cc2cc(F)cc(F)c2)CCO3)CC1	.	-8%	.	-11%	.	.
COc1ccc(Nc2nc(-c3cccc(Cl)c3)c3c(n2)-c2ccccc2OC3)cc1	?	-7%	.	-6%	-25	4%[46.1 µM]
COc1ccc2c3c(n(C)c2c1)[C@@H](CO)N(C(=O)Cc1ccccn1)CC31CCN(C)CC1	.	.	.	.	0	.
COc1ccc(N(CC(=O)NC(C)c2ccccc2)S(=O)(=O)c2ccc(C)cc2)cc1 (centres undefined)	-19%[46.1 µM]	?	-16%	?	-2	-20%
COc1cc(NC(=O)c2c3c(nc4ccccc24)CCC3)cc(OC)c1	?	.	-7%	.	-102*	-4%
COc1ccc(CNC(=O)C2CCN(c3nnc(-n4c(C)ccc4C)s3)CC2)c(OC)c1	-15%[46.1 µM]	-10%	.	-10%	27	-26%[46.1 µM]
CNc1c(Br)cc(C(O)C2=CCc3ccccc32)cc1Br (centres undefined)	.	-16%	.	-22%	.	.
O=C1NC(=O)N(c2ccc3c(c2)OCO3)C(=O)/C1=C\c1ccc(N2CCCCC2)o1	-14%	0%	1%	-6%	-66*	-10%
Cc1cccc(N2CCN(c3ncnc4c3nc3n4CCCCC3)CC2C)c1 (centres undefined)	.	?	.	?	-98*	?
CCOc1ccc(OCc2cccc(C(=O)N/N=C/c3cccnc3)c2)cc1	0.32µM*	-8%	2%	-16%	83	1.6µM*
N#Cc1nc(/C=C/c2ccc(F)cc2)oc1N1CCCCC1	-6%[46.1 µM]	4%	.	-10%	0	4%[46.1 µM]
O=C1C=C(Nc2ccccc2C(=O)O)c2ccccc2C1=O	.	.	9%	.	0	.
CSc1ncccc1C(=O)NCc1ccc(C)cc1	13%	10µM*	6%	?	-27	12%
COc1ccc(NC(=O)C2Cc3c(-c4ccc(NC(C)=O)cc4)ccnc3O2)cc1OC (centres undefined)	.	3%	.	i	-36	.
COc1ccccc1C(=O)NNC(=S)NC(=O)c1cccs1	.	.	.	.	-78*	.
O=C(CN1CCC(c2nc3ccccc3s2)CC1)NCc1cccs1	?	?	3.2µM*	-29%	-94*	?
COc1ccc(CNc2ncnc3c2[nH]c2cc(OC)c(OC)cc23)cc1	?	-17%	?	-12%	-9	-2%[46.1 µM]
C=COC[C@H]1CN2[C@H](c3ccc(Br)cc3)[C@H](C)CC[C@H]2C(=O)O1	-1%[14.2 µM]	.	.	.	.	.
CCOc1ccc2c(c1)c(=O)c(C(=O)c1ccc3c(c1)OCO3)cn2Cc1cccc(F)c1	?	-10%	.	-19%	-5	-17%[46.1 µM]
CC(C)(C)C1CCC(=O)N(CCSc2ccccc2)CC1 (centres undefined)	.	-15%	3.5µM*	-19%	-16	.
O=C(C1CCC(Cn2c(=S)[nH]c3ccccc3c2=O)CC1)N1CCOCC1 (centres undefined)	0%	.	-27%	.	-28	-5%
O=C(N/N=C/c1cn(-c2ccccc2)nc1-c1cccnc1)c1cccnc1	.	.	12%	.	-27	.
Cc1cccc(NCC(=O)N/N=C\c2cccc(Oc3ccccc3)c2)c1	?	.	-20%	.	-67*	?
COc1ccc(C2=NN(S(C)(=O)=O)C(c3cn(-c4ccccc4)nc3-c3cccs3)C2)cc1 (centres undefined)	20%[46.1 µM]	-13%[7.34 µM]	.	-8%[7.34 µM]	51	15%[46.1 µM]
CC1(C)CC(C(CCN(Cc2ccccc2)C(=O)c2ccco2)c2ccc(F)cc2)CCO1 (centres undefined)	?	?	?	?	-8	?
COCCNC(=O)/C(=C/c1ccccc1Cl)c1ccccc1	3%	-29%	-1%	i	-77*	?
